High-throughput results (PubChem)
Sampled rows, rich in hits. Any-hit rate of the full collection: about 6.5%.
FMDV antiviral – blocks foot and mouth disease virus | 410,000 tested, 1.2% active | FMDV antiviral cell-based qHTS | Potency, µM (doses to about 57.9 µM), without a hit: at the highest dose activity change, negative = inhibition, most hits filed as inhibitors; calls by dose curve; tested in HEK293T cells; note: read-out not given here; potency is the fitted concentration of half-maximal effect; nearly all actives have a fitted effect of over 45% in size
Vaccinia mCherry – inhibitors of vaccinia virus infection (mCherry reporter signal); 310,000 tested, 0.63% active; Vaccinia virus mCherry reporter infection, fluorescence; Potency, µM (titrated, usually from 36.5 µM), for the others: at the highest dose activity change, negative = inhibition, actives largely listed as inhibitors; calls by dose curve; tested in A549 cells; note: potency is the fitted concentration of half-maximal effect; nearly all actives have a fitted effect of over 35% in size
HCMV antiviral – inhibitors of human cytomegalovirus; HFF cells, HCMV-luciferase reporter, 72 h; active compounds read low; activity change, negative = inhibition, % at 57.5 µM; 410,000 tested, 4.5% active; AID 1259415; in the data active = activity change below about -60%; inconclusive = no clear call, values can overlap the other calls; inactive = above about -39%
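Luciferase read-out from HCMV-luciferase-infected HFFs (MOI 1 PFU/cell) 72 h post infection at 37C; compounds added after 16 h cell attachment; activity normalized between buffer-only basal and Salinomycin (10uM) inhibitor controls.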
Marburg entry inh – blocks Marburg virus binding to or entry into cells | Marburg virus pseudotyped entry inhibition, cell reporter | AID 540276 | 300,000 tested, 1.8% active | Potency, µM (doses to about 37.8 µM), without a hit: top-dose activity change, negative = inhibition, actives largely listed as inhibitors; calls by dose curve; tested in HEK293 cells; note: potency is the fitted concentration of half-maximal effect
Vaccinia Venus – vaccinia inhibition (Venus reporter); 330,000 tested, 0.46% active; AID 720580; Vaccinia virus Venus reporter expression, fluorescence; Potency, µM (doses to about 36.5 µM), without a hit: at the highest dose activity change, negative = inhibition, hits mostly inhibitors; calls by dose curve; tested in A549 cells; note: potency is the fitted concentration of half-maximal effect; nearly all actives have a fitted effect of over 30% in size
LASV entry inh – Lassa virus entry inhibition; Lassa virus pseudotype entry inhibition, cell reporter; Potency, µM (titrated, usually from 37.9 µM), for inactives: at the highest dose activity change, negative = inhibition, actives largely listed as inhibitors; 300,000 tested, 1.2% active; AID 540256; calls by dose curve; tested in HEK293 cells; note: potency is the fitted concentration of half-maximal effect; nearly all actives have a fitted effect of over 50% in size
* marks the source's active call; other numbers are inactive results; i = inactive; ? = inconclusive; / = not tested or not shown; + = active, no number; [ ] = remark or other dose. % is set by controls: 0 for no effect and ±100 for the full control effect.

SMILES | FMDV antiviral | Vaccinia mCherry | HCMV antiviral | Marburg entry inh | Vaccinia Venus | LASV entry inh
CCCCN(C=O)c1c(CC)nc2ccc(C(=O)NCCCN3CCCC3=O)cn12 | -9.1% | 24.1% | 8.8 | / | -21.6% | /
O=C(NCc1nc2ccccc2[nH]1)C1=C[C@@H](C2CCCCC2)C[C@@H](OCc2ccc(CO)cc2)O1 | ? | -2.8% | ? | / | ? | /
N#CCC(=O)Nc1ccc(C(=O)NNC(=S)NC2CC2)cc1 | 6.0% | i | -96.6* | 8.2% | -13.4% | ?
CCOC(=O)c1ccc(N2C(=O)c3n[nH]c(-c4ccco4)c3C2c2ccc(O)c(OCC)c2)cc1 (centres undefined) | ? | -23.1% | -104.6* | 7.94µM* | -17.5% | ?
CCCCOC(=O)Nc1nnc(-c2ccccc2OC)s1 | -2.3% | / | -82.9* | 8.0% | 2.5% | -19.1%
COc1ccc(S(=O)(=O)NCCc2sc(-c3ccccc3)nc2C)cc1OC | 35.8% | 5.7% | -8.7 | / | 4.1% | 8.3%[46.1 µM]
CCN1CCc2c(sc(NC(=S)NC(=O)c3cccc(F)c3)c2C(N)=O)C1 | / | i | / | / | -6.6% | /
C=C[C@]1(C)C=C2CC[C@H]3[C@@](C)(CCC[C@@]3(C)C(=O)O)[C@@H]2CC1 | -14.0% | i | / | / | -17.5% | /
CCc1ccc(C(=O)NN(C(=O)c2ccc(CC)cc2)C(C)(C)C)cc1 | -11.2% | -21.9% | -25.5 | ? | -9.3% | ?
COc1ccc(OCC(=O)Nc2ncc3c(n2)CC(C)(C)CC3=O)cc1 | -14.1% | / | 13.0 | 2.8% | / | 1.9%
COc1ccc2c3n([n+]([O-])c2c1)C(C)CN=C3c1cc(Cl)c(N)c(Cl)c1 (centres undefined) | / | / | 58.3 | / | / | /
O=C(c1ccco1)N1CCN(C(c2ccccn2)c2nnnn2C2CCCC2)CC1 (centres undefined) | / | i | -7.4 | 1.8% | -7.7% | 20.6%
Cc1ccc(C(=O)N(Cc2ccc(N(C)C)cc2)Cc2ccco2)cc1 | -0.1% | -10.7% | -38.4 | 1.6%[46.1 µM] | -5.3% | ?
C[N+](C)(C)CCC(=O)N1C/C(=C/c2ccccc2)C(=O)/C(=C\c2ccccc2)C1 | ? | ? | -66.6* | ? | ? | ?
Cc1ccc2nc(-c3ccc(Br)cc3)cc(C(=O)NCC3CCCO3)c2c1 (centres undefined) | 7.1% | i | -100.5* | / | -16.8% | /
O=C(/C=C/c1ccco1)NC(=S)Nc1cccc(-c2nc3ccccc3s2)c1 | -6.3% | -22.9% | 57.1 | 3.55µM* | ? | -21.0%
COc1cccc([C@H]2Oc3ccc(OC)cc3C(=NOC[C@@H](C)[C@H](OCc3ccccc3)C(C)C)[C@H]2O)c1 | / | / | / | 10.0%[14.2 µM] | / | /
CC1C/C(=C/c2ccncc2)C(=O)/C(=C/c2ccncc2)C1 (centres undefined) | 10µM* | / | -100.7* | / | / | /
CC(C)n1cnc2c(NCc3ccc(S(N)(=O)=O)cc3)nc(NCc3ccc(S(N)(=O)=O)cc3)nc21 | -12.6% | -10.4% | 11.1 | / | 0.1% | /
CN(CC(=O)Nc1cccc(S(=O)(=O)NC2=NCCC2)c1)Cc1ccccc1Cl | 26.1% | / | 2.1 | / | / | /
c1csc(CNc2ccc3c(c2)OCCO3)c1 | ? | -23.2% | -86.1* | 1µM* | -14.8% | ?
O=C(c1ccccc1)c1ccc2ccccc2c1 | 29.7% | i | -16.6 | 5.8%[46.1 µM] | 1.4% | 2.6%[46.1 µM]
Cc1ccc(C(=O)N(Cc2cc3cccc(C)c3nc2N(C)C)CC2CCCO2)cc1 (centres undefined) | -4.7% | -2.7% | / | / | 0.0% | /
COc1ccc(N2CCN(C(=O)C3CCN(S(=O)(=O)c4cn(C)cn4)CC3)CC2)cc1 | -9.7% | -10.7% | -72.4* | / | -7.7% | -9.3%[46.1 µM]
CCOC(=O)c1ccc(-n2c(C)nc3c(cnn3-c3ccc(Cl)cc3)c2=O)cc1 | ? | 22.2% | 8.8 | 2.5%[46.1 µM] | 16.1% | -3.3%[46.1 µM]
SMILES | FMDV antiviral | Vaccinia mCherry | HCMV antiviral | Marburg entry inh | Vaccinia Venus | LASV entry inh
O=C(c1ccc(-c2ccc([N+](=O)[O-])cc2)o1)N1CCCC(C(F)(F)F)C1 (centres undefined) | 25.1% | -15.2% | -75.8* | -17.5% | -10.7% | -1.9%
O=C(NC1CCCc2ccccc21)c1cccc(Br)c1 (centres undefined) | 40.3% | -26.6% | -78.2* | 1.8% | -26.3% | -4.8%
CCOC(=O)C1=Nc2cccc3c(O)ccc1c23 | / | / | 15.7 | / | / | /
COc1ccc(NS(=O)(=O)c2cccc(NC(=O)C34CCC(CC3)C4)c2)cc1 | 8.5% | i | -64.5* | ? | -18.1% | 11.6µM*
COc1ccc(C(=O)CCC(=O)NCCc2c[nH]c3ccccc23)cc1 | -18.0% | -11.7% | -103.6* | 7.7%[46.1 µM] | -9.7% | -23.3%[46.1 µM]
O=[N+]([O-])/C=C/c1cn(Cc2ccc(Cl)cc2)c2ccccc12 | 35.5µM* | i | -38.7 | ? | ? | ?
CCCCCCn1c(COc2ccccc2F)nnc1SCC(=O)NC1CCS(=O)(=O)C1 (centres undefined) | -1.6% | -0.8% | -13.7 | -3.6% | -15.5% | -21.2%
